# Hit rate of the full screen: of about 5,500 compounds, about 2,000 (36%) were called active. About 18% were inconclusive and are not listed. The list shows a part of the results. A number with no mark means an inactive call. Cut-off read from the data, not from the text of the source: active = normalized growth mostly below about 0.91 (no sharp cut-off); inconclusive = no clear call, values can overlap the other calls; inactive = mostly above about 0.92.
# Assay: chemical genetic growth profiling, strain panel (AID 1159580);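 note: tested at 20 µM; growth read once vehicle control cultures reached saturation at 30 °C; 1 = growth at the plate median or of vehicle wells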
# Details: growth OD
# [1] = S. cerevisiae deletion strains, locus YAL013W, strain DEP1, stronger effect = lower value
# [2] = S. cerevisiae deletion strains, locus YBR229C, strain ROT2, stronger effect = lower value
# [3] = S. cerevisiae deletion strains, locus YDL101C, strain DUN1, stronger effect = lower value
# [4] = S. cerevisiae deletion strains, locus YDR150W, strain NUM1, stronger effect = lower value
# [5] = S. cerevisiae deletion strains, locus YEL061C, strain CIN8, stronger effect = lower value
# [6] = S. cerevisiae deletion strains, locus YGR078C, strain PAC10, stronger effect = lower value
# [7] = S. cerevisiae deletion strains, locus YHR030C, strain SLT2, stronger effect = lower value
# [8] = S. cerevisiae deletion strains, locus YHR087W, strain rtc3, stronger effect = lower value
# [9] = S. cerevisiae deletion strains, locus YJL187C, strain SWE1, stronger effect = lower value
# [10] = S. cerevisiae deletion strains, locus YJR043C, strain POL32, stronger effect = lower value
# [11] = S. cerevisiae deletion strains, locus YJR075W, strain HOC1, stronger effect = lower value
# [12] = S. cerevisiae deletion strains, locus YKL190W, strain CNB1, stronger effect = lower value
# [13] = S. cerevisiae deletion strains, locus YLR039C, strain RIC1, stronger effect = lower value
# [14] = S. cerevisiae deletion strains, locus YLR058C, strain SHM2 (second series), stronger effect = lower value
# [15] = S. cerevisiae deletion strains, locus YLR085C, strain ARP6, stronger effect = lower value
# [16] = S. cerevisiae deletion strains, locus YLR262C, strain YPT6, stronger effect = lower value
# [17] = S. cerevisiae deletion strains, locus YML094W, strain GIM5, stronger effect = lower value
# [18] = S. cerevisiae deletion strains, locus YMR219W, strain ESC1, stronger effect = lower value
# [19] = S. cerevisiae deletion strains, locus YMR263W, strain SAP30, stronger effect = lower value
# [20] = S. cerevisiae deletion strains, locus YMR307W, strain GAS1, stronger effect = lower value
# [21] = S. cerevisiae deletion strains, locus YNL153C, strain GIM3, stronger effect = lower value
# [22] = S. cerevisiae deletion strains, locus YNL298W, strain CLA4 (second series), stronger effect = lower value
# [23] = S. cerevisiae deletion strains, locus YNL322C, strain KRE1, stronger effect = lower value
# [24] = S. cerevisiae deletion strains, locus YNR030W, strain Alg12, stronger effect = lower value
# [25] = S. cerevisiae deletion strains, locus YPL055C, strain LGE1, stronger effect = lower value
# [26] = S. cerevisiae deletion strains, locus YPL241C, strain CIN2, stronger effect = lower value
# [27] = S. cerevisiae deletion strains, locus YPR135W, strain CTF4, stronger effect = lower value
# [28] = S. cerevisiae strains, strain wild type, stronger effect = lower value
smiles,measurement,setting,value
Nc1ccc2nonc2c1N,normalized growth,[1],0.965
same,normalized growth,[2],0.96
same,normalized growth,"S. cerevisiae deletion strains, locus YCL061C, strain MRC1, stronger effect = lower value",0.902 (active)
same,normalized growth,[3],0.906
same,normalized growth,"S. cerevisiae deletion strains, locus YDL134C, strain PPH21, stronger effect = lower value",0.968
same,normalized growth,[4],0.941
same,normalized growth,[5],0.956
same,normalized growth,[6],0.933
same,normalized growth,[7],0.804
same,normalized growth,[8],0.993
same,normalized growth,[9],0.974
same,normalized growth,[10],0.951
same,normalized growth,[11],0.985
same,normalized growth,[12],0.983
same,normalized growth,[13],0.908
same,normalized growth,[14],0.967
same,normalized growth,[15],0.853
same,normalized growth,[16],0.902
same,normalized growth,[17],0.954
same,normalized growth,[18],0.982
same,normalized growth,[19],0.923
same,normalized growth,[20],0.882
same,normalized growth,[21],0.919 (active)
same,normalized growth,[22],0.95
same,normalized growth,[23],0.988
same,normalized growth,[24],0.845 (active)
same,normalized growth,[25],0.921
same,normalized growth,[26],0.919
same,normalized growth,[27],0.776
same,normalized growth,[28],0.955
Cc1ccc(Sc2ccc([N+](=O)[O-])cc2/C=C2\SC(=S)NC2=O)cc1,normalized growth,[1],0.963
same,normalized growth,[2],0.992
same,normalized growth,[3],0.99
same,normalized growth,[4],0.982
same,normalized growth,[5],0.859 (active)
same,normalized growth,[6],0.98
same,normalized growth,[7],0.615 (active)
same,normalized growth,[8],0.991
same,normalized growth,[9],1
same,normalized growth,[10],0.997
same,normalized growth,[11],0.976
same,normalized growth,[12],0.979
same,normalized growth,[13],0.324 (active)
same,normalized growth,[14],0.999
same,normalized growth,[15],0.82
same,normalized growth,[16],0.744 (active)
same,normalized growth,[17],0.897
same,normalized growth,[18],0.984
same,normalized growth,[19],0.978
same,normalized growth,[20],0.524 (active)
same,normalized growth,[21],0.996
same,normalized growth,[22],0.887
same,normalized growth,[23],0.969
same,normalized growth,[24],0.903
same,normalized growth,[25],0.963
same,normalized growth,[26],0.924
same,normalized growth,[27],0.553 (active)
same,normalized growth,[28],0.982
CC(=O)N[C@@H](Cc1c[nH]c2ccccc12)C(=O)OCc1cc(C(F)(F)F)cc(C(F)(F)F)c1,normalized growth,[1],0.999
same,normalized growth,"S. cerevisiae deletion strains, locus YAL040C, strain CLN3, stronger effect = lower value",1.02
same,normalized growth,"S. cerevisiae deletion strains, locus YDR363W, strain ESC2, stronger effect = lower value",1.01
same,normalized growth,"S. cerevisiae deletion strains, locus YER002W, strain NOP16, stronger effect = lower value",1
same,normalized growth,[19],0.994
same,normalized growth,"S. cerevisiae deletion strains, locus YNL128W, strain TEP1, stronger effect = lower value",1.03
same,normalized growth,[21],0.969
same,normalized growth,"S. cerevisiae deletion strains, locus YNL175C, strain NOP13, stronger effect = lower value",0.985
same,normalized growth,"S. cerevisiae deletion strains, locus YNL197C, strain WHI3, stronger effect = lower value",0.994
same,normalized growth,"S. cerevisiae deletion strains, locus YNL224C, strain SQS1, stronger effect = lower value",0.994
same,normalized growth,[23],1.01
same,normalized growth,"S. cerevisiae deletion strains, locus YOR083W, strain WHI5 (second series), stronger effect = lower value",1.03

# — PubChem BioAssay AID1159580 (chemical genetic matrix, 2015)
